PubChem BioAssay (NCI)
This is part of a sample that, as a whole, favours compounds with a hit. Of some 83,000 tested, about 20% had one in any assay.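 Values shown are percent growth following 48 h exposure of cells in 96-well plates to a single concentration of compound; below 10 was considered active.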 A number with no mark means an inactive call. Activity calls are given as the source filed them.

These compounds were tested on OVCAR-3 ovarian (assay: NCI-60 one-dose screen, 48 h (100 = growth as untreated, 0 = no growth, -100 = all killed)). Conditions: 10 µM unless noted.
Description: Growth inhibition of the OVCAR-3 human tumor cell line is measured as a screen for anti-cancer activity. Cells are grown in 96 well plates and exposed to the test compound for 48 hours. Compounds are tested at a single concentration, which is 10^-5 M for most compounds. The reported endpoint is percent growth (GI% or GIPRCNT), where numbers from 0 - 100% represent growth inhibition, and numbers from -100% - 0 represent cell death. For example, a value of 40 represents 60% growth inhibition. A value of 0 means no net growth occurred over the course of the experiment. A value of -40 indicates 40% of cells at the beginning of the experiment died by the end of the experiment. A value of -100 means all cells are dead at the end of the experiment.
NCI-60 Human Tumor Cell Lines Screen was performed using the standard one-dose NCI protocol, which is described in more detail at https://dtp.cancer.gov/discovery_development/nci-60/default.htm.
Compounds with GIPRCNT values below 10 were considered active. Activity score was based on GIPRCNT using the following formula: […]
Score is 0 for GIPRCNT values of 100 or above, 50 for GIPRCNT values of 0, and 100 for GIPRCNT values of -100.
For `CC1CCC(C(C)(C)[N+](C)(C)C)CC1` (stereo not given), the growth was 107%.
For `CCOC(=O)Nc1nccs1`, the growth was 109%.
Compound `CC(=O)c1cc(O)ccc1O` has a growth of 119%.
`OCCc1ccc(Cl)cc1` gave a growth of 105%.
With `COc1c(CNC(=O)CCl)cc2[nH]c(C)cc2c1CNC(=O)CCl` the growth was 30.9%.
Compound `CC(O)C(F)(F)C(F)(F)C(F)(F)F` (stereo not given) has a growth of 121%.
In the case of `Nc1cc(F)ccc1[N+](=O)[O-]`, the growth is reported as 115%.
For `CC(=O)c1cccc(N(C)S(=O)(=O)c2ccc(C)cc2)c1`, the growth was 105%.
`CC1CCC(C)(C)c2ccccc21` (stereo not given) gave a growth of 114%.
In the case of `CC(C)Sc1ncnc2nc[nH]c12`, the growth is reported as 120%.
`CCOC(=O)CO` was tested, and the growth was 125%.
With `c1ccc2[nH]c(Cc3nc4ccccc4[nH]3)nc2c1` the growth was 122%.
`CC(=O)N(C)N=Nc1ccc(C)cc1` was tested, and the growth was 103%.
With `Clc1ccc(C(SCc2ccccc2)SCc2ccccc2)cc1` the growth was 90.1%.
`C=COC(=O)CCOCC(CC)CCCC` (stereo not given) gave a growth of 98%.
`Cc1cc(C(=O)NN)c(C#N)c(=O)[nH]1` was tested, and the growth was 112%.
Compound `CC(C)C(=O)OCCOc1ccc(C(C)(C)C)cc1` has a growth of 107%.
`CCN(CC)CCN1CNC(=S)NC1` gave a growth of 109%.
Work on `CC(C)OCC(CCl)OC(=O)Nc1ccccc1` (stereo not given) yielded a growth of 101%.
With `O=CNCCc1ccccc1` the growth was 115%.
Compound `Cc1cc2c(C(C)C)c(O)c(O)c(C=Nc3ccccc3[N+](=O)[O-])c2c(O)c1-c1c(C)cc2c(C(C)C)c(O)c(O)c(C=Nc3ccccc3[N+](=O)[O-])c2c1O` has a growth of 79.1%.
`O=C(NC1CCCCC1)c1ccc(Cl)cc1` gave a growth of 102%.
Compound `CCCCOC(=O)c1ccccc1O` has a growth of 124%.
Work on `CCNc1ccc2ccccc2c1N=Nc1ccc(N=Nc2ccccc2)cc1` yielded a growth of 109%.
In the case of `C=CCC(OC(C)=O)c1ccc(C(C)C)cc1` (stereo not given), the growth is reported as 162%.
In the case of `CCCCCC/C=C\CCCCCCCCCc1cc(O)cc(OC)c1O`, the growth is reported as 13.6%.
`NC(CO)(CO)c1ccccc1` was tested, and the growth was 97.5%.
In the case of `Cc1onc(-c2c(F)cccc2Cl)c1-c1ncc(-c2ccc(Br)cc2)o1`, the growth is reported as 43.6%.
Work on `CC12CCC3c4ccc(O)cc4CCC3C1CCC2=O` (stereo not given) yielded a growth of 112%.
In the case of `O=S(Cc1ccccc1)/C(=C/NC(=S)Nc1cc(Cl)ccc1Cl)c1ccccc1` (stereo not given), the growth is reported as 110%.
Work on `Cc1ccc(C(C)C)c(OCC(=O)O)c1` yielded a growth of 113%.
`CCOC(=O)CNC` showed a growth of 111%.
In the case of `Nc1c(O)c(S(=O)(=O)O)c(O)c2c1C(=O)c1ccccc1C2=O`, the growth is reported as 8.87% (active).
`O=C(O)c1ccc([N+](=O)[O-])cc1S(=O)(=O)O` gave a growth of 99.4%.
Compound `CC(=O)N(C(C)=O)c1ccc(C)cc1` has a growth of 112%.
For `O=[N+]([O-])c1ccc2[nH]c(=S)n(/C=C(/c3ccc(Cl)cc3Cl)S(=O)(=O)Cc3ccc(Cl)cc3Cl)c2c1`, the growth was 117%.
`CC(C)N1CC(=O)N2CSCC2C1=O` (stereo not given) gave a growth of 104%.
In the case of `O=C(Nc1ccccc1)c1ccco1`, the growth is reported as 114%.
For `Cc1ccc(Cc2ccc(C)cc2)cc1`, the growth was 116%.
With `Cc1ccc(O)c(N)c1` the growth was 118%.
